Data reported in ChEMBL document CHEMBL1201862, “PubChem BioAssay data set” (2004).
Hit rate of the full screen: of about 400,000 compounds, about 2,100 (0.53%) were called active. Another 14% or so got no clear call; they are omitted. No rule for the calls is given here. This excerpt belongs to a sample that is enriched for actives.

The compounds below were run against Ataxin-2 (Homo sapiens) (UniProt Q99700) (assay: qHTS for Inhibitors of ATXN expression.).
Ataxin-2 (Homo sapiens), sequence (Q99700 whole entry): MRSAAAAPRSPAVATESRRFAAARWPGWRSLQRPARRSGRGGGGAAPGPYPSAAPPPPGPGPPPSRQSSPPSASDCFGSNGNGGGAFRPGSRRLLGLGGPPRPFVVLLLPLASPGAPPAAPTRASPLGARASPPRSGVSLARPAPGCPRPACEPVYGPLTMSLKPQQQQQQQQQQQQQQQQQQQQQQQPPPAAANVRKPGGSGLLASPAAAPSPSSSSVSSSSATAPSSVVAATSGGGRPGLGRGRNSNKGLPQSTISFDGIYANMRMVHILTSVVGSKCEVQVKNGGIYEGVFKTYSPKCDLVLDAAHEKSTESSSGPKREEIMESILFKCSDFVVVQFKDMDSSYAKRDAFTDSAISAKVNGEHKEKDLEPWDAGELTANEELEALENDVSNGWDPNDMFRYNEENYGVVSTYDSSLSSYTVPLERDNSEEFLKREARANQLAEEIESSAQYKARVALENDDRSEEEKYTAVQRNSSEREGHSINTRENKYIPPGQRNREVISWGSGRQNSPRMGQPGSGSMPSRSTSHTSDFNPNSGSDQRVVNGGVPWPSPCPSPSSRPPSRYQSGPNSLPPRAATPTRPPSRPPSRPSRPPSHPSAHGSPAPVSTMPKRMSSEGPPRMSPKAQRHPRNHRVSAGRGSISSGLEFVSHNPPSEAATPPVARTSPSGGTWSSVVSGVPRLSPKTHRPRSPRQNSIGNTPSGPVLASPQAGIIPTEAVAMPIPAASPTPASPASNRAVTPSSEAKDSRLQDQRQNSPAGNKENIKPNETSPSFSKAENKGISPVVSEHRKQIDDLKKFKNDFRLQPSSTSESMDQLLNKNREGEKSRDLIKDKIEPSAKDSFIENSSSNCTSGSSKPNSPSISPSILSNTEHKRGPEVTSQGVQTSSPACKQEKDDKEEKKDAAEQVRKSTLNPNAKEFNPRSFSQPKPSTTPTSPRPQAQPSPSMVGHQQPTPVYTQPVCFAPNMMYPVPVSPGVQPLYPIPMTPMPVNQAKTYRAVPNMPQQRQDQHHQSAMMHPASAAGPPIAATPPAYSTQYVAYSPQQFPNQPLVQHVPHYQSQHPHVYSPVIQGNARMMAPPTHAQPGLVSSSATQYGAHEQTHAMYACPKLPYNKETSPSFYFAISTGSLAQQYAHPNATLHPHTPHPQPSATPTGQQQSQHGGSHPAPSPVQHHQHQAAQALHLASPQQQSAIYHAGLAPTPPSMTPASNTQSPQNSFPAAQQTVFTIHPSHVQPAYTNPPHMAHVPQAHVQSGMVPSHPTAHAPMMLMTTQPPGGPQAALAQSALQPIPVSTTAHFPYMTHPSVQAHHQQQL
Type: functional
For `CCCN(CCC)CCCNC(=O)c1cc2c(=O)n(CC)c3ccccc3c2s1`, the Potency was “inactive”.
In the case of `Cc1ccc(Sc2nc(C)c([N+](=O)[O-])c(C)c2C#N)cc1`, the Potency is reported as “inactive”.
`COc1ccc(-c2csc(NC(=O)CSc3nnnn3C)n2)c(OC)c1` was tested, and the Potency was “inactive”.
`O=C(CNC(=S)N(CCCN1CCOCC1)Cc1cccs1)NCc1ccccc1` was tested, and the Potency was “inactive”.
In the case of `COc1cc(OC)c2cc(C(=O)N/N=C/c3ccccc3O)[nH]c2c1`, the Potency is reported as “inactive”.
In the case of `CC(C)C(=O)Nc1ccc(S(=O)(=O)Nc2nccc(/C=C/c3ccccc3)n2)cc1`, the Potency is reported as “inactive”.
`CCOc1ccc(CC(=O)Nc2c(C(=O)c3ccccc3)oc3ccc(Cl)cc23)cc1OCC` was tested, and the Potency was “inactive”.
With `COc1ccc(-c2c(NC(=O)c3ccco3)n(-c3ccc(C)cc3)nc(C)c2=O)cc1` the Potency was “inactive”.
For `CCOC(=O)N/N=C/c1cn(CCCOc2ccc(C)cc2)c2ccccc12`, the Potency was “inactive”.
For `Cc1ccc(OCCCCCCN2CCNCC2)cc1`, the Potency was “inactive”.
In the case of `C=CCSc1nc2c(N)ncnc2n1C1OC(CO)C(O)C1O` (stereo unspecified), the Potency is reported as “inactive”.
For `O=C(CSc1ccccc1)N1CCN(C(=O)c2ccco2)CC1`, the Potency was “inactive”.
`COc1ccccc1NC(=O)N1CCN(c2ccc3nnc(-c4ccc(F)cc4)n3n2)CC1` was tested, and the Potency was 25.1 µM (active).
For `O=C(CCl)Nc1cccc(S(=O)(=O)NC2=NCCCCC2)c1`, the Potency was 11.2 µM (active).
For `CCN1CCN(C(c2ccc(C(F)(F)F)cc2)c2ccc3cccnc3c2O)CC1` (stereo unspecified), the Potency was “inactive”.
With `C=CCN1c2ccccc2Sc2cnccc21` the Potency was “inactive”.
For `CCOC(=O)c1c(C)[nH]c(C)c1C(=O)COC(=O)c1ccc([N+](=O)[O-])s1`, the Potency was “inactive”.
`O=C1C=CC(=O)N1c1ccc2c(c1)C(NC(=O)C(F)(F)F)c1ccccc1-2` (stereo unspecified) was tested, and the Potency was 25.1 µM (active).
In the case of `CC(C)n1nc(C(=O)NNC(=O)c2ccc(OC(F)F)cc2)c2ccccc2c1=O`, the Potency is reported as “inactive”.
In the case of `C[C@@H]1C(c2cccc(Cl)c2)=NN(c2ccccc2)[C@H]1C(=O)N1CCOC1=O`, the Potency is reported as “inactive”.
`O=C(c1cccs1)N1CCN(C(=O)c2cccs2)C1=S` was tested, and the Potency was 39.8 µM (active).
In the case of `COc1ccc(CCNC(=O)CSc2nnnn2C)cc1OC`, the Potency is reported as “inactive”.
With `Cc1ccc(-c2cn3nc(-c4ccccc4)c(-c4ccccc4)nc3n2)cc1` the Potency was “inactive”.
`O=S(=O)(Nc1ccccc1N1CCOCC1)c1ccccc1C(F)(F)F` was tested, and the Potency was “inactive”.
`COc1ccc(CSc2nc3ccncc3n2Cc2nc(-c3ccc(OC)c(OC)c3)oc2C)cc1` was tested, and the Potency was 39.8 µM (active).
With `Cc1cc(C)cc(NC2=C(c3ccccc3)C(=O)c3ccccc32)c1` the Potency was 20 µM (active).
In the case of `COC(=O)c1cc(S(=O)(=O)NCC2CCN(Cc3cc(C)ccc3C)CC2)cn1C`, the Potency is reported as “inactive”.
In the case of `COc1ccc(C(=O)/C=C/C(=O)N(CC(=O)NC2CCCCC2)Cc2ccc(F)cc2)c(O)c1`, the Potency is reported as 28.2 µM (active).
In the case of `COc1cccc(/C=C2\SC(=S)N(CCC(=O)NNC(=O)c3ccccc3OC)C2=O)c1`, the Potency is reported as “inactive”.
With `COC(=O)c1ccc(N2C(c3cc(OC)cc(OC)c3)=Cc3ccc(-c4ccc(C(N)=O)cc4)cc3C2CC(=O)C2CC2)cc1` (stereo unspecified) the Potency was “inactive”.
With `Cc1c(Cc2ccccc2)c(=O)oc2cc(OC(=O)c3ccccc3)ccc12` the Potency was “inactive”.
With `Nc1nnn(CC(=O)N/N=C/c2ccncc2)n1` the Potency was “inactive”.
In the case of `CCOC(=O)Cc1cnc(NC(=O)CSc2nc(C)c(CC)c(O)n2)s1`, the Potency is reported as “inactive”.
For `COc1ccc(-c2csc(NC(C)c3nc4cc(Cl)c(Cl)cc4n3CCCO)n2)cc1` (stereo unspecified), the Potency was 39.8 µM (active).
With `O=C(c1ccccc1)c1cccc(C(=O)c2ccccc2)c1` the Potency was “inactive”.
With `CCOC(=O)Cc1c(C)nc2c(-c3ccc(Cl)cc3)c(C)nn2c1C` the Potency was “inactive”.
In the case of `COc1cc(Cl)cc(/C=N/NC(N)=O)c1O`, the Potency is reported as “inactive”.
`CCCCCNCC(=O)Nc1cccc(C(=O)Nc2cccc(C(F)(F)F)c2)c1` was tested, and the Potency was 26.7 µM (active).
With `CCN(Cc1cc(=O)n2cc(Cl)c(C)c(Cl)c2n1)Cc1nc(O)c2ccccc2n1` the Potency was “inactive”.
For `CCc1c(C)c2cc(Cl)c(O)c(CN(CC)CC)c2oc1=O`, the Potency was “inactive”.
For `C[C@@H]1CN([C@@H](C)CO)C(=O)CCCn2nncc2CO[C@H]1CN(C)Cc1ccc(-c2ccccc2)cc1`, the Potency was 28.2 µM (active).
In the case of `CCOC(=O)c1c(NC(=O)C(C)Sc2c[nH]c3ccccc23)sc2c1CCC2` (stereo unspecified), the Potency is reported as 3.16 µM (active).
In the case of `CCCCN(CCCC)C(=O)c1cc2c(=O)n3cccc(C)c3nc2s1`, the Potency is reported as “inactive”.
For `COc1ccc(NC(=O)N(C)C[C@H]2Oc3c(NC(=O)c4nc5ccccc5s4)cccc3C(=O)N([C@@H](C)CO)C[C@H]2C)cc1`, the Potency was 39.8 µM (active).
In the case of `Cc1cccc(C)c1Nc1c(-c2ccc(N3CCOCC3)cc2)nc2cnccn12`, the Potency is reported as “inactive”.
In the case of `C/C(=N\Nc1ncc(Cl)cc1Cl)c1ccccn1`, the Potency is reported as “inactive”.
In the case of `CC(C)(C)c1ccc(/N=C2\SCC(=O)N2Cc2cccs2)cc1`, the Potency is reported as “inactive”.
With `CCOc1ccc(-c2nc(O)c3c(-c4cccs4)csc3n2)cc1` the Potency was “inactive”.
`COc1ccc(CN2C(=O)c3cccnc3C2=O)cc1S(=O)(=O)NCc1ccc(C)o1` was tested, and the Potency was “inactive”.
For `COc1cc(C(=O)NNC(=O)c2ccccc2OCc2c(C)noc2C)cc(OC)c1OC`, the Potency was “inactive”.
In the case of `COc1ccc(CNCCSc2nnnn2C)c(OC)c1OC`, the Potency is reported as “inactive”.
`NC(Cc1ccc(F)cc1)c1csc(Nc2ccc(C(=O)c3ccccc3)cc2)n1` (stereo unspecified) was tested, and the Potency was 39.8 µM (active).
For `CCNc1nc(N)c(C(=O)C23CC4CC(CC(C4)C2)C3)s1`, the Potency was “inactive”.
`C/C(=N\OCC(=O)Nc1ccccc1C(=O)O)c1cccs1` was tested, and the Potency was “inactive”.
In the case of `Cc1ccc(-c2nnn(CC(=O)N(c3cccc(F)c3)C(C(=O)NC(C)(C)C)c3ccco3)n2)o1` (stereo unspecified), the Potency is reported as “inactive”.
`O=C(NCCCn1ccnc1)c1ccc(-c2ccccc2)cc1` was tested, and the Potency was “inactive”.
`CCOC(=O)CNS(=O)(=O)c1ccc2c3c(cccc13)C(=O)N2CC` was tested, and the Potency was “inactive”.
`CCc1nc2ccc(C(=O)Nc3ccc(OC)c(OC)c3)cn2c1N(C)CCC(C)C` was tested, and the Potency was 31.6 µM (active).
In the case of `O=C(CN1C(=O)NC2(CCCC2)C1=O)NNC(=O)c1ccccc1F`, the Potency is reported as “inactive”.
For `CCC(C)Sc1ccc(-c2nc3cnccn3c2NC2CCCCC2)cc1` (stereo unspecified), the Potency was “inactive”.
In the case of `O=C(Nc1nccs1)c1cccnc1O`, the Potency is reported as “inactive”.
For `N=c1c(C(=O)NC2CCCC2)cc2c(=O)n3ccccc3nc2n1Cc1ccccc1`, the Potency was “inactive”.
For `CCOCCCn1c(=N)c(C(=O)NC2CCCC2)cc2c(=O)n3cc(C)ccc3nc21`, the Potency was “inactive”.
For `CCOC(=O)c1sc(NC(=O)c2nc3nc(C)cc(C(F)F)n3n2)c(C(=O)OC)c1C`, the Potency was “inactive”.
`CCCc1[nH]c2ccc(C#N)cc2c1CCC` was tested, and the Potency was 35.5 µM (active).
`O=C(NC1CCCC1)c1[nH]nc2ccccc12` was tested, and the Potency was “inactive”.
